Compound activity as filed in PubChem.
FMDV inh – blocks foot and mouth disease virus; FMDV antiviral cell-based qHTS; Potency, µM (highest dose often 57.9 µM), most hits filed as inhibitors; 410,000 compounds, 1.2% hits; calls by dose curve; tested in HEK293T cells; note: read-out not given here; nearly all actives have a fitted effect of over 45% in size
HCMV antiviral – inhibitors of human cytomegalovirus; HFF cells, HCMV-luciferase reporter, 72 h; active compounds read low; activity change, negative = inhibition, % at 57.5 µM; 410,000 compounds, 4.5% hits; AID 1259415; in the data active = activity change below about -60%; inconclusive = no clear call, values can overlap the other calls; inactive = above about -39%
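Inhibition of viral replication was scored as loss of reporter luminescence in HFFs infected with HCMV-luciferase (MOI 1 PFU/cell) for 72 h; compounds tested at 2 doses, normalized to buffer and Salinomycin controls.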
Lassa entry inh – blocks Lassa virus binding to or entry into cells. Potency, µM (series often up to 37.9 µM), hits mostly inhibitors. Lassa virus pseudotype entry inhibition, cell reporter. AID 540256. 300,000 compounds, 1.2% hits; calls by dose curve; tested in HEK293 cells; note: nearly all actives have a fitted effect of over 50% in size
SARS PLP yeast – inhibitors of SARS-CoV papain-like protease in yeast | S. cerevisiae expressing SARS-CoV PLpro, growth rescue | Potency, µM (series often up to 32.9 µM), most hits filed as activators | 330,000 compounds, 0.19% hits; calls by dose curve; note: nearly all actives have a fitted effect of over 55% in size
HCV inhibitor – inhibitors of hepatitis C virus infection; 340,000 compounds, 3.4% hits; Potency, µM (titrated, usually from 41.8 µM), most hits filed as inhibitors; Huh7.5.1 HCVcc-Cre infection, luciferase reporter, 44 h; AID 651820; active = well fitted inhibition curve with a large enough effect; inconclusive = small, poorly fitted or top-dose-only effect, or another doubt; inactive = no such curve, though single readings can be large or run the other way
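Compounds are dispensed onto cells plated 4 h earlier at 1,000 per well, with HCVcc-Cre virus (about 0.5 moi) added next. Following 44 h of culture, luminescent signal is measured for 15 sec after 15 min with substrate at room temperature.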
Marburg entry inh – blocks Marburg virus binding to or entry into cells; Marburg virus pseudotyped entry inhibition, cell reporter; Potency, µM (series often up to 37.8 µM), actives largely listed as inhibitors; 300,000 compounds, 1.8% hits; calls by dose curve; tested in HEK293 cells
Each line names hits and unclear results; the compound was inactive in the other large screens. Sampled rows, rich in hits. Any-hit rate of the full collection: about 8%.

O=C(CSc1ccccc1)NCc1ccc2c(c1)CCN2C(=O)c1ccc(Cl)cc1	Lassa entry inh inconclusive (no result: SARS PLP yeast, HCV inhibitor, Marburg entry inh)
CCOc1ccc(S(=O)(=O)Nc2cccc(-c3ccc(OCC)nn3)c2)cc1	HCMV antiviral inconclusive (no result: SARS PLP yeast, HCV inhibitor, Marburg entry inh)
Cc1ccccc1C1(CC(=O)N2CCOCC2)CC(=O)N(Cc2cccnc2)C1=O (stereo not drawn)	none (no result: HCMV antiviral, Lassa entry inh, SARS PLP yeast, HCV inhibitor, Marburg entry inh)
S=C(Nc1cccc2ccccc12)NN1CCOCC1	none
CCOC(=O)C1CCN(C(=O)Cn2nc(CC)n3c(cc4sccc43)c2=O)CC1	FMDV inh inconclusive (no result: Lassa entry inh, SARS PLP yeast, HCV inhibitor)
CCOC(=O)c1oc2ccc(S(=O)(=O)n3nc(-c4ccc(OC)cc4)cc3N)cc2c1C	FMDV inh inconclusive, HCMV antiviral -67
CC1Sc2ccc(S(=O)(=O)CCC(=O)N3CCN(c4ccccc4F)CC3)cc2NC1=O (stereo not drawn)	FMDV inh inconclusive, HCMV antiviral -70, Lassa entry inh inconclusive, HCV inhibitor inconclusive, Marburg entry inh inconclusive
CCN(CC)S(=O)(=O)c1ccc2oc(Nc3ccc(OC)cc3OC)nc2c1	HCV inhibitor 10µM
CCOc1ccc(NC(=O)C2CCCN(c3nc(C)cc(C)n3)C2)cc1 (stereo not drawn)	Marburg entry inh inconclusive
CC(=O)C1=C(S(=O)(=O)c2ccc(C)cc2)CS(=O)(=O)C1	FMDV inh inconclusive, HCMV antiviral -100
C1=C(c2ccc3c(c2)CN(Cc2cccn2-c2ncccn2)CCO3)Cc2ccccc21	none (no result: HCMV antiviral, Lassa entry inh, SARS PLP yeast, HCV inhibitor, Marburg entry inh)
Cc1ccccc1-c1nc(S(=O)(=O)c2ccc(Br)cc2)c(NCc2cccnc2)o1	HCV inhibitor 11.2µM, Marburg entry inh inconclusive
COC(=O)[C@]1(C#N)CC(=O)N([C@H](C)[C@H](O)c2ccccc2)[C@@H]1c1ccccc1	none (no result: FMDV inh, Lassa entry inh, SARS PLP yeast, HCV inhibitor, Marburg entry inh)
CN(Cc1ccccc1)CC(O)COc1ccc(CNCc2cccnc2)cc1 (stereo not drawn)	FMDV inh inconclusive, HCV inhibitor inconclusive (no result: Lassa entry inh, Marburg entry inh)
Nc1ccc(N=Nc2ccccc2)c2cccnc12	HCV inhibitor 2.5µM (no result: Lassa entry inh, Marburg entry inh)
CN1CCN(C2=Cc3cc(Cl)ccc3Sc3cc(F)ccc32)CC1	FMDV inh inconclusive, Lassa entry inh 10µM, HCV inhibitor 7.1µM, Marburg entry inh inconclusive
COCCOC(=O)c1[nH]c2c(c1C)C(=O)CC(c1ccc(N(C)C)cc1)C2 (stereo not drawn)	Lassa entry inh inconclusive, HCV inhibitor 12.6µM
O=C(NCC1CCCO1)c1cc2c([nH]c3ccccc32)c(-c2cccc(Cl)c2)n1 (stereo not drawn)	FMDV inh inconclusive, HCV inhibitor 1.3µM (no result: HCMV antiviral, Lassa entry inh, Marburg entry inh)
CNC(=O)c1cccc(-c2ccc3ncc(-c4cccc(C(=O)NCCN(C)C)c4)n3n2)c1	none (no result: FMDV inh, Lassa entry inh, SARS PLP yeast, HCV inhibitor, Marburg entry inh)
Cc1ccc2oc(=O)n(CCNC(=O)Nc3ccc(C)c(F)c3)c2c1	none (no result: SARS PLP yeast, HCV inhibitor)
C#CCN1C(=O)[C@]2(O[C@H](C)CC3=CCCC32)c2c(Br)cccc21 (stereo partly drawn)	Lassa entry inh inconclusive (no result: FMDV inh, HCMV antiviral, SARS PLP yeast, HCV inhibitor)
Cc1cc(C)c2c(c1)c(C)cc1nnc(SCC(=O)c3ccccc3)n12	none (no result: SARS PLP yeast, HCV inhibitor)
CC(C)Oc1ccc(C(CCN)C2CCCCC2)cc1 (stereo not drawn)	HCMV antiviral -99, Lassa entry inh inconclusive, HCV inhibitor inconclusive, Marburg entry inh inconclusive
O=C(O)CCCCCN1C(=O)/C(=C/c2ccncc2)SC1=S	HCMV antiviral -77, Marburg entry inh inconclusive
O=S(=O)(/N=C(/NS(=O)(=O)c1ccccc1)c1ccccc1)c1ccccc1	HCMV antiviral -106
COc1cccc(Cn2ncc3c4sc(B(O)O)cc4n(C)c3c2=O)c1	none (no result: FMDV inh, HCMV antiviral, Lassa entry inh, HCV inhibitor, Marburg entry inh)
CNC(=O)C(=O)NCC1OCCN1S(=O)(=O)c1ccc([N+](=O)[O-])cc1 (stereo not drawn)	Marburg entry inh inconclusive
COc1ccc(-n2c(=S)[nH]c3cc(C(=O)Nc4ccccc4OC)ccc3c2=O)c(OC)c1	FMDV inh inconclusive, HCMV antiviral inconclusive, Lassa entry inh 6.3µM, HCV inhibitor inconclusive
COc1ccc(C)cc1-n1nnnc1SCn1nnc2ccccc2c1=O	HCMV antiviral -80, Lassa entry inh inconclusive, HCV inhibitor inconclusive
COc1ccc2c(c1)Sc1ccccc1N2CCN(C)C	Lassa entry inh inconclusive, HCV inhibitor inconclusive, Marburg entry inh 11µM (no result: HCMV antiviral)
COc1ccc(C=CC(=O)c2ccc3cc(OC)c(OC)cc3c2)cc1OC	FMDV inh inconclusive (no result: Lassa entry inh, SARS PLP yeast, HCV inhibitor, Marburg entry inh)
Cc1nc2ccccc2c(=O)n1CCc1ccccc1	none (no result: Lassa entry inh, Marburg entry inh)
CC(C)=CCC1(CC=C(C)C)C(=O)C(C(=O)c2ccccc2)=C2OC(C)(C)CCC2(CC=C(C)C)C1=O (stereo not drawn)	none (no result: FMDV inh, HCMV antiviral, Lassa entry inh, SARS PLP yeast, HCV inhibitor)
COc1ccc(CNC(=O)C[C@H]2C[C@H](C(=O)N3CCCCC3)[C@@]3(C)c4[nH]c5ccc(Cl)cc5c4CCN3C2=O)cc1OC	HCV inhibitor 14µM (no result: Lassa entry inh)
CCOC(=O)c1[nH]c(C)c(CCC(=O)NCc2ccc(N(C)C)cc2)c1C	none (no result: SARS PLP yeast, HCV inhibitor, Marburg entry inh)
CCn1cc(CNCc2ccc(OCC(O)CN(C)Cc3ccccc3)cc2)cn1 (stereo not drawn)	HCV inhibitor 10µM, Marburg entry inh inconclusive (no result: HCMV antiviral)
NC(=O)c1ccccc1NC(=O)CN1CCN(Cc2ccc(Cl)cc2Cl)CC1	FMDV inh 18µM, HCMV antiviral inconclusive, HCV inhibitor inconclusive, Marburg entry inh inconclusive
CCc1c(C)nc2ncnn2c1N1CCN(S(=O)(=O)c2ccc(OC)cc2)CC1	HCMV antiviral -72, Lassa entry inh inconclusive, HCV inhibitor 1.8µM, Marburg entry inh inconclusive
N#C/C(=C\c1c[nH]c2ccc(Br)cc12)c1ccccn1	Lassa entry inh inconclusive, HCV inhibitor 11µM, Marburg entry inh 13µM (no result: HCMV antiviral)
COc1ccc(/C=C2/SC(=S)N(CCCC(=O)Nc3ccccc3C(=O)O)C2=O)cc1	FMDV inh 8.9µM, Lassa entry inh 2.8µM, Marburg entry inh 7.9µM
COc1ccc(C(=O)Nc2cc(S(=O)(=O)c3ccc(Cl)cc3)c(O)c(C)c2C)cc1	none (no result: SARS PLP yeast, HCV inhibitor)
COc1ccc(-c2csc(NC(=O)CSCc3c(C)noc3C)n2)cc1OC	FMDV inh 39.8µM, Lassa entry inh 11.2µM, HCV inhibitor inconclusive, Marburg entry inh inconclusive
